Data: ChEMBL document CHEMBL3988442, “University of Dundee, Small-Polar-MMV Screening Library” (2021)
Hit rate of the full screen: of about 48,000 compounds, about 13,000 (27%) showed an effect of 50% or more. The list shows a part of the results.

tested on: Wolbachia pipientis; assay: Anti-Wolbachia Cell-Based Screen; type: functional; set-up: scale not given: in the data most compounds retested in dose-response had high values; details: 5 µM

Compound	Percent Effect [%]
CCc1nc(N2CCCC(CO)(CCOC)C2)ncc1C (centres undefined)	2.131
CN(CC(=O)N1CCCC1)C(=O)c1cccn1CCc1ccccc1	-6.272
CC(=O)N(CCc1ccccc1)CC(=O)NC1(C#N)CC1	-30.59
COCC1c2nnn(C)c2CCN1C(=O)COc1ccccc1OC (centres undefined)	111.7
O=C(NCc1cnc2n1CCN(Cc1nccs1)CC2)C1CCC1.O=C(O)C(F)(F)F	95.25
CS(=O)(=O)CCC(=O)NC(Cc1ccccc1)C1CC1 (centres undefined)	2.067
O=C(Cc1csc(-c2ccccc2Cl)n1)NCc1cccc(C(=O)O)c1	96.86
CCS(=O)(=O)N1Cc2nccn2CC(Cn2cccn2)C1 (centres undefined)	103.5
Nc1nccc(C2CCN(CCO)C2)n1 (centres undefined)	113.7
COc1ccc(CN2CCN(C(=O)N(C)C)[C@@H]3CS(=O)(=O)C[C@@H]32)cc1F	-14.55
Cc1nc(C)n(C2CCCN(C(=O)Cc3cn4ccccc4n3)C2)n1 (centres undefined)	141.6
CCC(OC)C(=O)N1CCC2(CC1)c1nc[nH]c1CCN2S(C)(=O)=O (centres undefined)	-9.741
Cc1ccc(CN2CCc3[nH]nc(C(=O)N4CCN(C)CC4)c3C2)o1.O=C(O)C(F)(F)F.O=C(O)C(F)(F)F.O=C(O)C(F)(F)F	-23.43
CN1CCC(Cc2noc(-c3cccc(Oc4ncccn4)c3)n2)CC1	7.717
CN(CCCc1nccn1C)C(=O)C1COc2ccccc2C1 (centres undefined)	-14.96
CC(SCC(=O)NC(N)=O)c1ccc(Cl)cc1 (centres undefined)	8.768
CS(=O)(=O)Cc1ccc(Cl)cc1NCc1cccc(F)c1F	-9.935
C[C@@H]1CN(C(=O)c2nc3ccc(Cl)cn3c2-c2ncc[nH]2)C[C@H](C)O1	103.5
COc1ccc(N(Cc2ccco2)C(=O)COC(C)C)cc1F	-7.109
Cc1cc(CNC(=O)NCc2cccs2)ccc1S(C)(=O)=O	-12.59
COc1cc(CN2C[C@@H]3CNC(=O)[C@H](C)[C@@H]3C2)cc(OC)c1	103.5
CCn1cc(C(=O)NCc2cccnc2N(C)Cc2ccccc2)cn1	2.697
O=C(NCc1cccc(C(F)(F)F)c1)C(c1cccnc1)N1CCCC1 (centres undefined)	-10.57
CC(C)CN1CCC(C(=O)NCCNC(=O)c2ccccc2)CC1	10.43
COCC1CN(Cc2cc(C)on2)Cc2cnn(C)c21.O=C(O)C(F)(F)F.O=C(O)C(F)(F)F (centres undefined)	-1.756
CC(C)SCc1cccc(NC(=O)NCCc2nnc[nH]2)c1	5.819

Compound	Percent Effect [%]
CC1(NC(=O)CC2CCc3ccccc32)CCOCC1 (centres undefined)	-18.69
CCCNC(=O)CNC(=O)CC1CCCc2cc(OC)ccc21 (centres undefined)	-20.04
O=C1CC(C(=O)N2CCc3sccc3C2)CN1Cc1cccnc1 (centres undefined)	-4.394
CCCNC(=O)Nc1cc2c(cc1SC)OCCO2	21.87
CC(=O)c1ccc(C(=O)NCc2ccnc(N(C)C)n2)cc1	-2.815
Cc1nn2c(N3CCC(O)CC3)cc(-c3ccccc3)nc2c1C	1.799
O=C(c1ccc(=O)[nH]n1)N1CCNCC1c1ccccc1 (centres undefined)	145.5
Cc1nn(C)c(N2CCOCC2)c1CNCC1CCN(C2CC2)C1 (centres undefined)	-9.16
CC(C)[C@H](NS(C)(=O)=O)C(=O)NCc1cc(-c2cccc(Cl)c2)nn1C	123.3
O=C(N[C@@H]1CCN(C(=O)c2ccc(F)cc2Cl)C[C@H]1O)c1ccccn1	-3.407
CN1CCN(Cc2cccc(NCc3ncc[nH]3)c2)CC1	-6.689
Cc1nc(COCC2CN(C(N)=O)Cc3nccn3C2)cs1.O=C(O)C(F)(F)F (centres undefined)	114.2
CNC(=O)CN1CCO[C@H]2CN(C(=O)C3CC3)C[C@H]21.O=C(O)C(F)(F)F	8.052
COC[C@@H]1CCCN1C(=O)c1cc(-c2cccc(OC)c2)n[nH]1	-18.68
CC(=O)N1CCCN(C(=O)C(C)n2cncn2)CC1 (centres undefined)	98.01
CN(Cc1nc(-c2ccccc2)c[nH]1)C(=O)NCC(=O)NC(C)(C)C	-12.98
Cc1sc(C(=O)NC(C)C)cc1S(=O)(=O)N(C)C	135.1
COC(=O)c1cc(C(=O)N2CCOCC2(C)C)n(-c2ccccc2)n1	-5.811
CC(C)C(=O)N1CCC(C)(c2cc[nH]n2)CC1	145.9
Cc1noc(C)c1CN1CCC(NC(=O)OC(C)(C)C)CC1	-1.462
CCN(CCNC(=O)C1CCCN(C(C)=O)C1)c1ccccc1C (centres undefined)	2.266
O=C(O)C(F)(F)F.O=C([C@H]1CC[C@@H]2[C@@H](CCN2Cc2nccs2)O1)N1CCOCC1	110.8
OC1(Cn2ccc3ncccc32)CCN(Cc2cc(F)cc(F)c2)CC1	107.3
Nc1cc(C(=O)NCC2CCN(Cc3cccc(O)c3)C2)ccn1 (centres undefined)	-106.2
COCCCNc1nc(CNC(C)=O)cc(-c2ccco2)n1	96.87
CCc1cccc2cc(CNCCOC)c(=O)[nH]c12	77.28

Compound	Percent Effect [%]
CCCSCC(=O)N1CCN(c2ccc(OC)cc2)CC1C (centres undefined)	15.77
CCc1ncc2c(n1)CN(CC(=O)Nc1ccncc1)CC2	110.2
CCN1CCC(NC(=O)CN2CCCC2Cn2nc(C)cc2C)CC1 (centres undefined)	-4.017
O=S(=O)(CCCn1cncn1)Cc1ccccc1Cl	-3.419
CCCn1c(O)nnc1SCC1OCCc2ccccc21 (centres undefined)	5.121
Cc1noc(C)c1CN1CCn2cc(CN3CCCC3)nc2C1.O=C(O)C(F)(F)F.O=C(O)C(F)(F)F	117.4
CCCOCCn1ncc(N2CCc3ccccc3C2)cc1=O	-4.867
O=C(Nc1cccnc1)C1=Cc2ccccc2OC1	18.82
CN(C(=O)c1cccc(OCC(F)F)n1)c1ccc2c(c1)CCO2	3.505
NC(=O)C1CCN(C(=O)c2cccc(CN3CCOCC3)c2)CC1	-12.72
Cc1noc2ncnc(N3CCC(O)(Cn4ccnc4)CC3)c12	-11.6
CN(C)CCOCC1CN(Cc2ccc(F)cc2)Cc2nnn(C)c21.O=C(O)C(F)(F)F.O=C(O)C(F)(F)F (centres undefined)	94.54
CS(=O)(=O)N1CCN(Cc2c(O)ccc3oc4c(c23)CCCC4)CC1	-24.14
COc1cccc(CNC(=O)c2nc3c(o2)CN(S(C)(=O)=O)C3)c1	-11.41
Cn1ccc(NC(=O)CN2CCC(Oc3cnccn3)CC2)n1	107.4
CC(C)CCS(=O)(=O)CC(=O)N1CCCC1c1cnn(C)c1 (centres undefined)	5.656
Cc1nc2n(n1)CC(NCc1nnc(C(C)(C)C)o1)CC2 (centres undefined)	-15.95
Cc1nn(C)c(Cl)c1C1CCCN1C(=O)c1ccc(N(C)C)nn1 (centres undefined)	-10.16
CCO[C@@H]1CC[C@H]2[C@H]1OCCN2C(=O)c1ccc(OC)c(F)c1	-22.06
Cc1cnn(C(C)C2CC2)c1NC(=O)c1ncccc1O (centres undefined)	16.76
COc1ccc(COCC(O)CN(C)c2ccc(C)cc2C)cc1 (centres undefined)	10.8
Cc1ccc(NC2CCN(C(=O)c3cccc(F)c3F)CC2)nn1	-1.212
CS(=O)(=O)NC1CCN(CCOCc2ccccc2)CC1	0.008163
Cc1cc(C(=O)Nc2ccn(CCCN3CCCC3)n2)no1	96.67
CCc1nc(N)sc1C(=O)N1CCCC(COc2cccc(C)c2)C1 (centres undefined)	-15.03
COc1cccc(COCC(=O)N2CCC(CC(N)=O)CC2)c1	-12.19

Compound	Percent Effect [%]
NC(=O)c1cccc(CCNC(=O)N2CCCC2)c1	-5.891
Cc1ccc(CNC(C)c2ccc(N3CCN(C)CC3)c(F)c2)o1.Cl (centres undefined)	-9.969
Cn1ccnc1CN(Cc1ccccn1)Cc1ccccc1Cl.O=C(O)CC(O)(CC(=O)O)C(=O)O	93.9
CCNc1nc(-c2cccnc2)c(-c2ccnc(N3CCCC3)n2)s1	59.83
Cc1ccc(C)c(-n2ncc(NC(=O)NC3(C)CCOC3)c2C)c1 (centres undefined)	6.274
Cc1cccc(CN2CCOC3(CCCN(CC(=O)N(C)C)C3)C2)n1.O=C(O)C(F)(F)F.O=C(O)C(F)(F)F (centres undefined)	7.418
COCCCn1nnc(C2(NC(=O)c3ccccc3)CCCC2)n1	-42.57
CN(C)C1CC2(CCN(C(=O)c3csnn3)CC2)c2ccccc21.O=C(O)C(F)(F)F (centres undefined)	-2.029
CN(C)CCO[C@H]1C[C@@H](O)C12CCN(c1nccc3ccccc13)CC2	-5.816
Cc1cc(C2CCCN2C(=O)COc2ccc(CC#N)cc2)on1 (centres undefined)	-5.28
CCN(C)S(=O)(=O)N1CCC(C(O)c2ccc(Cl)cc2)CC1 (centres undefined)	1.239
Cc1ccc(CN2CCOC3(COCCN(C(C)C)C3)C2)o1.O=C(O)C(F)(F)F.O=C(O)C(F)(F)F (centres undefined)	-26.11
Cc1nn(C)c(N(C)C)c1CNCCNS(C)(=O)=O	-8.307
Cn1ccc(CN2CCC(CCc3ccc(O)cc3)CC2)cc1=O	11.88
Cc1ccccc1CC(=O)N1CCc2c(ncnc2N2CCOCC2)C1	2.572
Cc1nc(N(C)C)ncc1C(=O)NCCc1csc(-c2cnccn2)n1	-3.2
Clc1ccc(-c2c[nH]c([C@@H]3COCCN3)n2)cc1	-8.999
Cc1ccccc1C(=O)N1CCOCC1CN(C)C.O=CO (centres undefined)	-21.7
O=C(C1CCOCC1)N1CCN2C(=O)N(Cc3ccc(F)cc3)C[C@H]2C1	-6.376
Cc1ccc2nc(C3CCCN3Cc3csc(C)n3)[nH]c2c1 (centres undefined)	2.616
CN(C)c1cc(CNC(=O)Nc2ccc(F)cc2)ccn1	2.745
FC1(F)CCN(Cc2ccccn2)CC12CCN(c1cnccn1)C2.O=C(O)C(F)(F)F.O=C(O)C(F)(F)F.O=C(O)C(F)(F)F (centres undefined)	108
O=C(N1CCCC1)N1CCOCC2(CCN(Cc3cccs3)C2)C1.O=C(O)C(F)(F)F (centres undefined)	119.1
Cn1cc(N2CC3(COCCN(Cc4ccsc4)C3)OCC2=O)cn1.O=C(O)C(F)(F)F (centres undefined)	-6.124
CCOCC1CN(Cc2ccc3c(c2)OCO3)Cc2nccn2C1 (centres undefined)	77.74
COCC1CC2(CCN(C(=O)c3cc(C)oc3C)CC2)CN1C(C)C.O=C(O)C(F)(F)F (centres undefined)	17.98
